Here are results for three sequences from PMC7862700, “An all-to-all approach to the identification of sequence-specific readers for epigenetic DNA modifications on cytosine”.

Assay in all cases: DAPPL (digital affinity profiling via proximity ligation, sequencing); 10 mM Tris-HCl pH 7.5, 50 mM NaCl, 1 mM DTT, 4% glycerol, room temperature, 30 min; GST-TFs on glutathione beads, 16-mer random dsDNA library, 0.1% formaldehyde crosslink after washing; high values mean tight binding
Holding throughout (conditions): protein: recombinant; tags: N-terminal GST; dsDNA, one strand shown

For one assay, the target named is T1, FLI1 (Homo sapiens, UniProt Q01543 1-452).
T1 sequence: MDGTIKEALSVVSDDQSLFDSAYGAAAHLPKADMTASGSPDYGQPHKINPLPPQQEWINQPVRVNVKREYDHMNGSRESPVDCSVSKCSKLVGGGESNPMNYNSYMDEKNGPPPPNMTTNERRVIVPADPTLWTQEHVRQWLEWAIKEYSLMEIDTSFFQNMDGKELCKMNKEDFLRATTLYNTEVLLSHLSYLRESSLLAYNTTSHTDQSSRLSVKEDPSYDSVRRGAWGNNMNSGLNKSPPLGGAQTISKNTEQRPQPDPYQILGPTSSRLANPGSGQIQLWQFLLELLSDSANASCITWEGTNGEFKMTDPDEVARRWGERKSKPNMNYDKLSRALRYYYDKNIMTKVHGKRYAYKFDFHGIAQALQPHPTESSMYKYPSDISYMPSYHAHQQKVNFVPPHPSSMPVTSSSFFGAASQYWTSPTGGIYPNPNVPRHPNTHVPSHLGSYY
The essentials: (§1)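 Human transcription factors fused to GST were expressed in yeast, captured on glutathione beads, given DNA barcodes and pooled with a GST-only negative control. Pools were incubated with 200 nmole of a 16-mer random double-stranded DNA library in Tris/NaCl/DTT/glycerol buffer at room temperature for 30 min. They were then washed, crosslinked with 0.1% formaldehyde, proximity-ligated (BsaI/T4 ligase, 1 h, 37 °C), PCR-amplified and sequenced on an Illumina NextSeq500. Binding signal is each 6-mer's read frequency for a factor divided by its frequency for the GST control.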

The target in a further assay is T2, ERG (Homo sapiens, UniProt P11308 1-479).
T2 sequence: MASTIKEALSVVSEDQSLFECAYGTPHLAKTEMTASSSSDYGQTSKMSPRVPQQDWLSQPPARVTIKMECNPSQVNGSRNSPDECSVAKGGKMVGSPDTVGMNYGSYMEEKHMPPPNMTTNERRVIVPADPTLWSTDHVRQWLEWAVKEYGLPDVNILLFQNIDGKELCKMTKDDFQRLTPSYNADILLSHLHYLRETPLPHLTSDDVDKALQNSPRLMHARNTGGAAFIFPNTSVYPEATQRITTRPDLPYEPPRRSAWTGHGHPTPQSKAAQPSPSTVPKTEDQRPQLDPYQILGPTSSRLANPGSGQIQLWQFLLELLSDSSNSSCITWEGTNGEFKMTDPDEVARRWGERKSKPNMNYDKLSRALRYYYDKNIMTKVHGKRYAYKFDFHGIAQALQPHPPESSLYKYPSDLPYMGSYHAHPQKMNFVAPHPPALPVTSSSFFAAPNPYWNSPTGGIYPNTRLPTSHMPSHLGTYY
In short, it runs like this:
as §1

In a further assay the target is T3, ELK3 (Homo sapiens, UniProt P41970 1-407).
T3 sequence: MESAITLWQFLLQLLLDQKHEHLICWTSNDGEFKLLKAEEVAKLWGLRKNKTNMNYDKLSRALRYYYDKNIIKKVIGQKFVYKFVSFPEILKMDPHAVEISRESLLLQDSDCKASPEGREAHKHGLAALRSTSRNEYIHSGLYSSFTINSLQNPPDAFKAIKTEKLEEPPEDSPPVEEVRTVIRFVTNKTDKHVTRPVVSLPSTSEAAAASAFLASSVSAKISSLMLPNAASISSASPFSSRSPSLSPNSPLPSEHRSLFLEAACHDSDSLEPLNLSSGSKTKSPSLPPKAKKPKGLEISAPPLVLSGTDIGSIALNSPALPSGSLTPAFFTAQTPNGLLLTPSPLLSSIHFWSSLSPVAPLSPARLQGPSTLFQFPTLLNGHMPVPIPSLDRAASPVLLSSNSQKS
In short, it runs like this: as §1

The next assay deals with T4, SPIC (Homo sapiens, UniProt Q8N5J4 1-248).
T4 sequence: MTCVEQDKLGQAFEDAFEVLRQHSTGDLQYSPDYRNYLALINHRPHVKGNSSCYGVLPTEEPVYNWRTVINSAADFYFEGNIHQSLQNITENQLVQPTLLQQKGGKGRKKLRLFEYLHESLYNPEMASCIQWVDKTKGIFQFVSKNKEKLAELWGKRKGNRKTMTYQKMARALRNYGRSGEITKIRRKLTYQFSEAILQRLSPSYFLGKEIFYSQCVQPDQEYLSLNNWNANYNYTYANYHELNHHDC
In short, it runs like this:
as §1

For another assay, the target named is ELF4 (Homo sapiens, UniProt Q99607 1-663). The essentials:
as §1

Another assay addresses T5, ELF3 (Homo sapiens, UniProt P78545 1-371).
T5 sequence: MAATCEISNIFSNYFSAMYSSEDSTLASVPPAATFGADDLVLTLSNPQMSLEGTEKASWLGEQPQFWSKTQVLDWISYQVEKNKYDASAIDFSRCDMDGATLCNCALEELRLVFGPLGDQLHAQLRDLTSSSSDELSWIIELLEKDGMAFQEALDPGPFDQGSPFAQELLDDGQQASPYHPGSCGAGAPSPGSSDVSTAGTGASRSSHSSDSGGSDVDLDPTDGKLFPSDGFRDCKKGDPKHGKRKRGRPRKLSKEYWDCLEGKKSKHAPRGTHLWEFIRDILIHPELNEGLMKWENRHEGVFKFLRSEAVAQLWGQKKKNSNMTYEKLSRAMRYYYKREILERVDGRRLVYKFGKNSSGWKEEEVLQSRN
In short, it runs like this:
as §1

Another assay concerns the target ETV1 (Homo sapiens, UniProt P50549 1-477). The essentials: as §1
Another assay concerns the target T6, ETV3L (Homo sapiens, UniProt Q6ZN32 1-361).
T6 sequence: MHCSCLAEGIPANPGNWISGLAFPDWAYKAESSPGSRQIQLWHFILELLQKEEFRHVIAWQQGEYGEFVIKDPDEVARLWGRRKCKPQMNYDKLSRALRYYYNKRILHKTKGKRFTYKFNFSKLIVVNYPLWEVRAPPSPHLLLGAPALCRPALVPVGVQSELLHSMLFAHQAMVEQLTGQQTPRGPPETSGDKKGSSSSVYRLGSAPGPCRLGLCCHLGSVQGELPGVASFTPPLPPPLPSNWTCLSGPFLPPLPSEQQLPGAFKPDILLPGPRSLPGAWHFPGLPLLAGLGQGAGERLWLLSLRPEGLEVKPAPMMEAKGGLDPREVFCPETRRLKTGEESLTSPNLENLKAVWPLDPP
The essentials:
as §1

Another assay deals with T7, ETV3 (Homo sapiens, UniProt P41162-2 1-143).
T7 sequence: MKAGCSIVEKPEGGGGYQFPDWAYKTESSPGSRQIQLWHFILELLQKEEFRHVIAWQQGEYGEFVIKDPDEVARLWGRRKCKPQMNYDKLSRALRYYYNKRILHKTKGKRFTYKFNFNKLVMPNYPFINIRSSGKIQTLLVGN
In short, it runs like this: as §1

In the next assay the target is ELF1 (Homo sapiens, UniProt P32519 1-619). In short, it runs like this:
as §1

A further assay has as its target SPIB (Homo sapiens, UniProt Q01892 1-262). In short, it runs like this: as §1
The next assay addresses T8, ELK4 (Homo sapiens, UniProt P28324-2 1-405).
T8 sequence: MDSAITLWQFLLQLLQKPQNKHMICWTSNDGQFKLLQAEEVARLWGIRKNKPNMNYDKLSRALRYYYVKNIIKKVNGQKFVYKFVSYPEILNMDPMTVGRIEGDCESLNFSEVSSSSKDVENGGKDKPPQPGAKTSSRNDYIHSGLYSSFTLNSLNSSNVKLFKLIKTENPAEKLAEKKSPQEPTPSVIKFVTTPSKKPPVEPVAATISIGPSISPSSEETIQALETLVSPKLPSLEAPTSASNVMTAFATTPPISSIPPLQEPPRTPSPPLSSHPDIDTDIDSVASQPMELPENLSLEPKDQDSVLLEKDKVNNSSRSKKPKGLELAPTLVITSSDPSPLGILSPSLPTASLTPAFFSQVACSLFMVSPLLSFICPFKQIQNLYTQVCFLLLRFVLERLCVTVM
In short, it runs like this: as §1

The target of another assay is T9, ETV2 (Homo sapiens, UniProt O00321 1-342).
T9 sequence: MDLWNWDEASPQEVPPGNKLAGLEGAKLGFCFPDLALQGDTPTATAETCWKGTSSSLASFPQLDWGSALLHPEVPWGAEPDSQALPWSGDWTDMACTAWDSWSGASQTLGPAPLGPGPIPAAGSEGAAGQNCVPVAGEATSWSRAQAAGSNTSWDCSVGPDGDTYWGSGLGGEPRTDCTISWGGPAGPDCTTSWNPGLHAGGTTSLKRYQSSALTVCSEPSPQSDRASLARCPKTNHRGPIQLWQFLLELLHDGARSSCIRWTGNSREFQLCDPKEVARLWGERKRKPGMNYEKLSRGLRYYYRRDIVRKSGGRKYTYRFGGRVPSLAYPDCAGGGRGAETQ
In short, it runs like this:
as §1

The target in another assay is T10, EHF (Homo sapiens, UniProt Q9NZC4 1-300).
T10 sequence: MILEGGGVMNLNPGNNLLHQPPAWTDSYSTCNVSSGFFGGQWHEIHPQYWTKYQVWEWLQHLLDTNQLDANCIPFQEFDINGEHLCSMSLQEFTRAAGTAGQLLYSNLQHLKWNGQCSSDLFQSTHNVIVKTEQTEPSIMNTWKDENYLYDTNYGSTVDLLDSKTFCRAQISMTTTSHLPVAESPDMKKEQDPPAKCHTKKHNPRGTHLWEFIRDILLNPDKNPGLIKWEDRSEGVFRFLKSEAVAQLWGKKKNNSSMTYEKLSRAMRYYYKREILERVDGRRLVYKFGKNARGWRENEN
The essentials: as §1

For a further assay, the target named is T11, ERF (Homo sapiens, UniProt P50548 1-548).
T11 sequence: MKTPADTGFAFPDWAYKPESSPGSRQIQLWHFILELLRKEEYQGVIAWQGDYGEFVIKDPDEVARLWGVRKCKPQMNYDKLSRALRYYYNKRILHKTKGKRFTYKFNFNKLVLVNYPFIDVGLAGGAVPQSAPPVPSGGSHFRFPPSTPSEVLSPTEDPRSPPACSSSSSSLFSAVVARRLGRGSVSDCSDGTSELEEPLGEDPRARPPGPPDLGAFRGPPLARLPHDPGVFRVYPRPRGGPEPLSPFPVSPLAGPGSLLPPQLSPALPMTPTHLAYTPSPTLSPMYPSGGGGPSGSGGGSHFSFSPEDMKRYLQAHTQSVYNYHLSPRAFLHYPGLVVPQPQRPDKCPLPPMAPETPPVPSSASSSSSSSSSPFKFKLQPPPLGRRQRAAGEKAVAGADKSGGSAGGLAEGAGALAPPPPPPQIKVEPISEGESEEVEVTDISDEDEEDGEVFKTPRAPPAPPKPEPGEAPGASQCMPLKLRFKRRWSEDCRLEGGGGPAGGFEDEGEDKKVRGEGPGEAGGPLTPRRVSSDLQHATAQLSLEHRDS
The essentials:
as §1

The next assay concerns the target T12, ETV7 (Homo sapiens, UniProt Q9Y603 1-341).
T12 sequence: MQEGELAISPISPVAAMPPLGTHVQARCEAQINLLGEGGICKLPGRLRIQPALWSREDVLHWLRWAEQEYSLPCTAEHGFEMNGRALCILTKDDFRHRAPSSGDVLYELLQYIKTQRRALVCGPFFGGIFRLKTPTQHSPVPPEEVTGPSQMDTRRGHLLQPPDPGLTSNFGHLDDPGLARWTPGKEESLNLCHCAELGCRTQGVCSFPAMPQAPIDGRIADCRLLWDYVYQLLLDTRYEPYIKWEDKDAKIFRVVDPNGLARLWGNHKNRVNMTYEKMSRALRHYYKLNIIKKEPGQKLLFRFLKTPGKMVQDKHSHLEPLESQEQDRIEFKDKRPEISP
In short, it runs like this: as §1

Sequence of ETV1 (P50549 whole entry): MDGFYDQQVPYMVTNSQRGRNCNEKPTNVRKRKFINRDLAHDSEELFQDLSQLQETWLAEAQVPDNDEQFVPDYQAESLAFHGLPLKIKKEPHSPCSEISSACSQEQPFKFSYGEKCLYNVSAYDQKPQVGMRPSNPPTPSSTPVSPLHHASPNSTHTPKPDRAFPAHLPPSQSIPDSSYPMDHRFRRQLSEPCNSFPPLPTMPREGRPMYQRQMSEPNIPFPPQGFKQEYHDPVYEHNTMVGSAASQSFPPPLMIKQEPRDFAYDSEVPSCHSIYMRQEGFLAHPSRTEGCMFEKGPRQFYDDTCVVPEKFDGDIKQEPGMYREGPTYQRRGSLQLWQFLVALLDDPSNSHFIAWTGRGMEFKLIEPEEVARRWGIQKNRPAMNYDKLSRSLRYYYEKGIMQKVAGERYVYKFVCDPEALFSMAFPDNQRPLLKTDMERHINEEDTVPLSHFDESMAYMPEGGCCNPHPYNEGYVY
Sequence of ELF4 (Q99607 whole entry): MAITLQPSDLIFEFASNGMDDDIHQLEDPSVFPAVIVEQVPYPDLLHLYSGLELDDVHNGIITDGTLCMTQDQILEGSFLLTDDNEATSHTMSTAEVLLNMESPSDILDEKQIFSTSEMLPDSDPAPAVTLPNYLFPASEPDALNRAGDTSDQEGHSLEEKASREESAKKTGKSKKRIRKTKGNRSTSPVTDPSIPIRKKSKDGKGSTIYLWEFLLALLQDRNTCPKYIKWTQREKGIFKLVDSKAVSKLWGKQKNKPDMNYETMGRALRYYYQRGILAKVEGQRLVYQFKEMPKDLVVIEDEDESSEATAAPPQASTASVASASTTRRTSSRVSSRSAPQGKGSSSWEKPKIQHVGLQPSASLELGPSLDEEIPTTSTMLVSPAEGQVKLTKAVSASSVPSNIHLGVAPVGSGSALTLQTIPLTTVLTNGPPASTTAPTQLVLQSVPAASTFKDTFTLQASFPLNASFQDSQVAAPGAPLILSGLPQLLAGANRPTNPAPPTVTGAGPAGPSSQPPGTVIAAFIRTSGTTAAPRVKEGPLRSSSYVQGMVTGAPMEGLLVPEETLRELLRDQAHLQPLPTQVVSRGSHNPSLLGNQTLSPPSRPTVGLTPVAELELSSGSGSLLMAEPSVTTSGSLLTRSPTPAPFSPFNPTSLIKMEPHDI
Sequence of ELF1 (P32519 whole entry): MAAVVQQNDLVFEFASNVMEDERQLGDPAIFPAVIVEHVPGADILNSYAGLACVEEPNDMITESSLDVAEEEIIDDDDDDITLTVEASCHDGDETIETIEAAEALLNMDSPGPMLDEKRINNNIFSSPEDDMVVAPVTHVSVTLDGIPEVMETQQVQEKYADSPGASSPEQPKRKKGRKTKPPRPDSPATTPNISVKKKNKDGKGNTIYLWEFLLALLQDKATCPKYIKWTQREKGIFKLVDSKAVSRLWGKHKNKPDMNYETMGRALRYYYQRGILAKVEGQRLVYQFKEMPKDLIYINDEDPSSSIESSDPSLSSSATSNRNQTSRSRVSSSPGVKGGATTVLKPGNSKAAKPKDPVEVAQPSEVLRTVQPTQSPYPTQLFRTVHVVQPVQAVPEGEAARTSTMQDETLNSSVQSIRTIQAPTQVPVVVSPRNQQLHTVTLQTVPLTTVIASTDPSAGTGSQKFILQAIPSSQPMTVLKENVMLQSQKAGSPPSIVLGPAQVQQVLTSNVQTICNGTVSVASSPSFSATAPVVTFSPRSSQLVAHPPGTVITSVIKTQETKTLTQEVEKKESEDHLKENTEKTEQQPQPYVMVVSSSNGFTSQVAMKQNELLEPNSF
Sequence of SPIB (Q01892 whole entry): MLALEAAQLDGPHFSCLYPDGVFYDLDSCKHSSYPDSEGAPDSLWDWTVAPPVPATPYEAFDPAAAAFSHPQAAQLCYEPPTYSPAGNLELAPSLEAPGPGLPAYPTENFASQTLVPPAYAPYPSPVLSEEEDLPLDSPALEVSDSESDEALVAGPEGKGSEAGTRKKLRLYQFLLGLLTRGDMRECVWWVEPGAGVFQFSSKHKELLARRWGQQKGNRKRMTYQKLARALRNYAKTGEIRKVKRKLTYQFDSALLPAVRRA

GATACA: the binding signal is 1.03 fold enrichment (6-mer frequency, TF over GST control) with FLI1; 1.03 fold enrichment (6-mer frequency, TF over GST control) in the assay with ERG; 1.03 fold enrichment (6-mer frequency, TF over GST control) with ELK3; 1.07 fold enrichment (6-mer frequency, TF over GST control) with SPIC; 1.08 fold enrichment (6-mer frequency, TF over GST control) with ELF4; 1.08 fold enrichment (6-mer frequency, TF over GST control) in the assay with ELF3. Also, the binding signal is 1.06 fold enrichment (6-mer frequency, TF over GST control) with ETV1; 1.05 fold enrichment (6-mer frequency, TF over GST control) in the assay with ETV3L; 1.01 fold enrichment (6-mer frequency, TF over GST control) with ETV3.
As for ACTGTC, the binding signal with FLI1 is 1.02 fold enrichment (6-mer frequency, TF over GST control); in the assay with ELF1, 1.01 fold enrichment (6-mer frequency, TF over GST control); in the assay with SPIB, 1.05 fold enrichment (6-mer frequency, TF over GST control); with SPIC it was 1.09 fold enrichment (6-mer frequency, TF over GST control); in the assay with ELK4 it was 1 fold enrichment (6-mer frequency, TF over GST control); with ETV2, 1.1 fold enrichment (6-mer frequency, TF over GST control). Further, the binding signal with ELF3 was 1.01 fold enrichment (6-mer frequency, TF over GST control); in the assay with ETV1 it was 1 fold enrichment (6-mer frequency, TF over GST control).
With ACTCGG, the binding signal with FLI1 is 1.07 fold enrichment (6-mer frequency, TF over GST control); with ELF1, 1.07 fold enrichment (6-mer frequency, TF over GST control); in the assay with EHF, 1.04 fold enrichment (6-mer frequency, TF over GST control); in the assay with ELK3 it was 1.06 fold enrichment (6-mer frequency, TF over GST control); with SPIC it was 1.08 fold enrichment (6-mer frequency, TF over GST control); in the assay with ELF4, 1.02 fold enrichment (6-mer frequency, TF over GST control). Besides, the binding signal in the assay with ETV2 is 1.03 fold enrichment (6-mer frequency, TF over GST control); with ELF3, 1.03 fold enrichment (6-mer frequency, TF over GST control); with ETV1, 1.03 fold enrichment (6-mer frequency, TF over GST control); with ERF, 1.04 fold enrichment (6-mer frequency, TF over GST control); in the assay with ETV7 it was 1.06 fold enrichment (6-mer frequency, TF over GST control); with ETV3 it was 1.04 fold enrichment (6-mer frequency, TF over GST control).
